From PubChem BioAssay (NCI)
Where “and” joins values, the source holds several entries; their conditions need not be identical. Identical values can stand only once. Compounds without any hit were thinned out: in the full panel of roughly 83,000, 20% have a hit.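 Percent growth is the endpoint: 0 to 100 indicates growth inhibition (40 means 60% inhibition), 0 means no net growth, and negative values indicate cell death.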 Calls of active or inactive are those of the source. The calls were made as follows: active = growth percent below 10; inactive = the rest. Where a SMILES comes first, the peptide text is derived from it. The star is where a group is joined. Trt = c1ccc(C(c2ccccc2)(c2ccccc2)*)cc1; Cbz = O=C(OCc1ccccc1)*

What was measured:
Experiment in all cases: NCI-60 one-dose screen, 48 h (100 = growth as untreated, 0 = no growth, -100 = all killed)
Conditions in all cases: 10 µM unless noted
SR leukemia = test system: SR leukemia
RPMI-8226 leukemia = test system: RPMI-8226 leukemia
OVCAR-8 ovarian = test system: OVCAR-8 ovarian
OVCAR-5 ovarian = test system: OVCAR-5 ovarian
OVCAR-4 ovarian = test system: OVCAR-4 ovarian
SK-OV-3 ovarian = test system: SK-OV-3 ovarian
IGROV1 ovarian = test system: IGROV1 ovarian
OVCAR-3 ovarian = test system: OVCAR-3 ovarian
NCI/ADR-RES ovarian = test system: NCI/ADR-RES ovarian
HS 578T breast = test system: HS 578T breast

Row | Compound | growth (SR leukemia) | growth (RPMI-8226 leukemia) | growth (OVCAR-8 ovarian) | growth (OVCAR-5 ovarian) | growth (OVCAR-4 ovarian) | growth (SK-OV-3 ovarian) | growth (IGROV1 ovarian) | growth (OVCAR-3 ovarian) | growth (NCI/ADR-RES ovarian) | growth (HS 578T breast)
1 | CN(C)c1ccc(N=Nc2cccc3ccccc23)cc1 | 111% (inactive) | 72.5% (inactive) | 94.8% (inactive) | 107% (inactive) | 81.4% (inactive) | 80.1% (inactive) | 67.2% (inactive) | 84.3% (inactive) | 102% (inactive) | –
2 | Cc1ccnc(NC(c2ccccc2)c2ccc3cccnc3c2O)c1 (stereo unspecified) | 10% (inactive) | 51.5% (inactive) | 28.1% (inactive) | 69.9% (inactive) | 20.6% (inactive) | 57.5% (inactive) | 36.5% (inactive) | 19.5% (inactive) | 22.4% (inactive) | –
3 | Cc1c2ccccc2c(C)c2c1ccc1ccccc12 | 63.8% (inactive) | 84.3% (inactive) | 98.8% (inactive) | 95.6% (inactive) | 89.9% (inactive) | 99.4% (inactive) | 81% (inactive) | 105% (inactive) | 106% (inactive) | 98% (inactive)
4 | CCN1/C(=C\c2cc[n+](CC)c3ccccc23)C=Cc2ccccc21 | 15.7% (inactive) | 12.6% (inactive) | 9.96% (active) | 11.7% (inactive) | 12.9% (inactive) | 3.69% (active) | 29.8% (inactive) | 11.8% (inactive) | 86.9% (inactive) | –
5 | COC(=O)C(CSC(c1ccccc1)(c1ccccc1)c1ccccc1)NC(=O)C(CC(N)=O)NC(=O)OCc1ccccc1 (stereo not drawn) (Cbz-Asn-Cys(Trt)-OMe; configuration not given here) | -43.7% (active) | 2.8% (active) | 13.1% (inactive) | 67% (inactive) | 39.5% (inactive) | 14.2% (inactive) | 48.6% (inactive) | -5.78% (active) | 63.2% (inactive) | -20.4% (active)
6 | O=C(/C=C/C=C/c1ccccc1)c1ccco1 | 16.7% (inactive) | 10.8% (inactive) | 89.1% (inactive) | 108% (inactive) | 78.7% (inactive) | 105% (inactive) | 64.8% (inactive) | 85.6% (inactive) | 91.3% (inactive) | 62.6% (inactive)
7 | COc1ccc(N=N/N=c2\sc3cc(OC)ccc3n2C)cc1 | 88.9% (inactive) | 77.3% (inactive) | 75.1% (inactive) | 98.6% (inactive) | 108% (inactive) | 86.3% (inactive) | 91.7% (inactive) | 97.8% (inactive) | 109% (inactive) | 96% (inactive)
8 | COC(=O)Nc1nc2ccc(C(=O)c3ccccc3)cc2[nH]1 | 19.8% (inactive) and 2.51% (active) | 45.5% (inactive) and -31.7% (active) | 22% (inactive) and 20.6% (inactive) and 22.1% (inactive) | 20.7% (inactive) and 47.1% (inactive) | 52.6% (inactive) and 72.1% (inactive) and 39.6% (inactive) | 22.8% (inactive) and 28.9% (inactive) and 32.6% (inactive) | 43.2% (inactive) and 13.7% (inactive) and -39.8% (active) | -50.1% (active) and -60.4% (active) and -59.4% (active) | -28.8% (active) and 4.68% (active) and -3.41% (active) | –
9 | N#CSCC(=O)c1ccc(Cl)cc1 | 69.9% (inactive) | 45.6% (inactive) | 63.7% (inactive) | 22.5% (inactive) | 63.5% (inactive) | 66.7% (inactive) | – | -25.3% (active) | -16.4% (active) | 70.5% (inactive)
10 | COc1ccccc1/C=C\C(=O)c1ccccc1 | 15.3% (inactive) | -13.3% (active) | 75.8% (inactive) | 84% (inactive) | 81.2% (inactive) | 94.5% (inactive) | 64.4% (inactive) | 110% (inactive) | 14.2% (inactive) | –
11 | CCOC(=O)c1c(C)[nH]c(CO)c1C | 101% (inactive) | 97.8% (inactive) | 101% (inactive) | 104% (inactive) | 105% (inactive) | 102% (inactive) | 98% (inactive) | 103% (inactive) | 105% (inactive) | –
12 | CNc1ccc2c(c1)c1ccccc1n2C | 93.9% (inactive) | 110% (inactive) | – | 112% (inactive) | 108% (inactive) | 106% (inactive) | 109% (inactive) | 102% (inactive) | 102% (inactive) | 118% (inactive)
13 | O=Nc1ccccc1N=O | 63.8% (inactive) | 86.7% (inactive) | – | 105% (inactive) | 88.9% (inactive) | 116% (inactive) | 91.1% (inactive) | 118% (inactive) | 81.2% (inactive) | 84.2% (inactive)
